In PubChem BioAssay AID686979 (National Center for Advancing Translational Sciences (NCATS), 2013) one finds Potency and activity change, negative = growth inhibition data, which are given here for 103 compounds.

Each structure is given as a SMILES string. The whole screen tested about 420,000 compounds, of which about 50,000 (12%) were called active. About 26% were inconclusive and are not listed. The call rests on the fitted dose curve; in most records, active means well fitted inhibition curve with a large enough effect; inconclusive means small, poorly fitted or top-dose-only effect; inactive means flat fitted curve, though single readings scatter. The list comes from a sample in which actives are over-represented; it also holds similar structures and randomly drawn compounds. Where a call stands in place of a potency, no number is given.
Potency means the concentration at half of the fitted maximal effect.

The assay in a line: qHTS for Inhibitors of human tyrosyl-DNA phosphodiesterase 1 (TDP1): qHTS in cells in presence of CPT. Further: nearly all actives have a fitted effect of over 55% in size. As to conditions: chicken DT40 Tdp1-/-;hTDP1 cells + 20 nM CPT, ATP luminescence, 48 h; series mostly up to 46.2 µM. The method in brief: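 Chicken DT40 Tdp1-/- cells complemented with human TDP1, 400 cells/well, exposed to compounds plus 20 nM camptothecin for at least 48 h at 37 C; viability read as ATP content by CellTiter-Glo luminescence.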
In the case of `O=C(COc1ccc(Cl)cc1)Nc1ccc(-c2nc3cc(Cl)ccc3o2)c(O)c1`, the Potency entry is “inactive”.
With `CC(=O)C1C(c2ccc(Cl)cc2)NC(=O)NC1(O)C(F)(F)F` (stereo not drawn), the Potency result is “inactive”.
Still for that read-out and setting: with `COc1ccccc1-c1n[nH]nc1C1=CC(=O)CC(C)(C)C1` the entry was “inactive”; with `Cc1ccc(/C=N/NC(=O)C(NC(=O)c2ccccc2)c2n[nH]c(=O)c3ccccc23)cc1` (stereo not drawn), “inactive”.
The same measure, in the same setting: with `CCCCn1c(N)c(N2CCOCC2)c(=O)n(CC(=O)NCCc2ccccc2)c1=O` the entry was “inactive”; with `O=C(COC(=O)CCc1ccc(S(=O)(=O)N2CCOCC2)cc1)Nc1cccc(Cl)c1`, “inactive”.
For `O=C(Nc1ccn(Cc2ccccc2)n1)c1cccc(F)c1`, the Potency entry was “inactive”.
With `CN(Cc1c(F)cccc1Cl)C(=O)COC(=O)Cn1cnc2ccccc2c1=O`, the Potency result was “inactive”.
As to `CCc1ccccc1OCCSc1nc(-c2cccs2)nc2cc(=O)[nH]n12`, the Potency entry is “inactive”.
The same measure, in the same setting: as for `Cc1cc(C)c(NC(=O)CN2CCOCCOCCOCCOCC2)c(C)c1`, the entry is “inactive”.
For `COc1cc(/C=C/C(=O)OCC(=O)c2ccccc2)cc(OC)c1OC`, the Potency entry is “inactive”.
Same read-out and setting: with `CN(C(=O)COC(=O)c1ccc(Br)o1)c1c(N)n(Cc2ccccc2)c(=O)[nH]c1=O` the entry was “inactive”.
The same measure, in the same setting: as for `COc1ccc(NC(=O)CCCN2C(=O)CCn3nc(-c4cn(C)c5ccccc45)cc32)cc1OC`, the figure is 18.4 µM (active).
The same measure, in the same setting: with `Cc1cc([N+](=O)[O-])ccc1NC(=O)C1CCCO1` (stereo not drawn) the entry was “inactive”.
For the compound `Cc1nc2ccccn2c(=O)c1NC(=O)c1cccs1`, the Potency entry was “inactive”.
`OCC1CCCN(c2nc3cc4c(cc3cc2CNCc2cccs2)OCO4)C1` (stereo not drawn): the activity change, negative = growth inhibition was 3.65% [at 9.04 µM] (inactive).
In the case of `COc1cc(NC(=O)c2cc3ccc4cccnc4c3[nH]2)cc(OC)c1OC`, the Potency entry is “inactive”.
As for `c1ccc2c(c1)CSc1sccc1C2=C1CCNCC1`, the Potency is 20.6 µM (active).
The same measure, in the same setting: as for `COc1ccc(C(=O)COC(=O)c2ccc([N+](=O)[O-])s2)cc1OC`, the entry is “inactive”; as for `O=C(CSc1ccc(-c2ccc(Br)cc2)nn1)NCC1CCCO1` (stereo not drawn), “inactive”.
As to `O=[N+]([O-])c1ccc(N2CCNCC2)cc1NCc1cccnc1`, the Potency entry is “inactive”.
For `Cc1ccc(S(=O)(=O)N(C)C2(C)CCS(=O)(=O)C2)cc1` (stereo not drawn), the Potency result is “inactive”.
As to `CCOc1ccc(N=C2NC(=O)S/C2=C\c2ccc(O)cc2)cc1`, the Potency result was “inactive”.
Same read-out and setting: as for `COc1ccc(S(=O)(=O)N2CCN(C(=O)c3cc(C)oc3C)CC2)cc1`, the entry is “inactive”; as for `CCCn1nc(NS(=O)(=O)c2ccc(F)cc2)c2cc3ccccc3nc21`, “inactive”.
On to `COc1cccc(-c2cnc(OC(C)(C)C)nc2OC(C)(C)C)c1`, for which the Potency result is “inactive”.
Consider `CSc1ccc(/C=N/N2CCN(Cc3ccccc3Cl)CC2)cc1`, for which the Potency entry was “inactive”.
Regarding `COc1ccc(NC(=O)CNC(=O)Cn2ccc3ccccc3c2=O)c(OC)c1`, the Potency result was “inactive”.
The same measure, in the same setting: with `Clc1ccc(-c2cccc3nccn23)cc1` the entry was “inactive”; with `COc1cc(-c2noc(-c3ccc(N4CCCC4)c([N+](=O)[O-])c3)n2)cc(OC)c1OC`, “inactive”; with `CCOC(=O)c1ccc(NC(=O)CNC(=O)c2ccco2)cc1`, “inactive”.
Regarding `COC(=O)[C@@H]1CCCN1C(=O)c1cc(COc2cccc3cccnc23)on1`, the Potency entry is “inactive”.
As for `CCCc1nc2ccccc2n1C(C)C(=O)NC(C)(C)C` (stereo not drawn), the Potency result is “inactive”.
As for `COc1ccc(NC(=O)Cn2c(-c3ccc(OC)cc3)cn(-c3ccc(C)cc3)c2=O)cc1`, the Potency result was “inactive”.
Same read-out and setting: as for `CC[C@]12c3[nH]c4ccc(Cl)cc4c3CCN1C(=O)[C@@H](CC(=O)NCCCOC)C[C@@H]2C(=O)N1CCN(C(=O)C2CC2)CC1`, the entry is “inactive”; as for `COC(=O)c1sccc1NS(=O)(=O)c1ccc(F)cc1F`, “inactive”; as for `COc1ccc(C(CCNCc2ccccc2F)c2ccc(F)cc2)cc1` (stereo not drawn), 16.4 µM (active).
On the same count and under the same terms, with `COc1ccc(NC(=O)CCN2CCCC2)c(OC)c1` the entry was “inactive”.
`O=C(Nc1nc(-c2cccnc2)cs1)c1ccccc1F`: the Potency result is “inactive”.
The same measure, in the same setting: as for `Cc1ccc(NC(=O)NCC(c2cccnc2)N2CCOCC2)cc1` (stereo not drawn), the entry is “inactive”; as for `O=C(OCCN=C1NS(=O)(=O)c2ccccc21)c1cccc([N+](=O)[O-])c1`, “inactive”.
Same read-out and setting: with `C=CCn1c(SCC(=O)Nc2ccc(NC(C)=O)cc2)nc2sc(C)c(C)c2c1=O` the entry was “inactive”; with `O=C(COc1ccccc1F)Nc1ccc(C(=O)OCc2cc(=O)n3nc(C4CC4)sc3n2)cc1`, “inactive”; with `CCCCc1nc2c(=O)[nH]c3ccccc3c2o1`, “inactive”.
The same measure, in the same setting: as for `Cc1ccc(C)c(-n2cc(CN3CCN(C(=O)c4ncn[nH]4)CC3)c(-c3ccccc3)n2)c1`, the entry is “inactive”; as for `Cc1ccc(C)c(N2CCN(CCCNC(=O)Nc3ccc(Cl)cc3)CC2)c1`, 7.31 µM (active).
Take `O=S(=O)(Nc1n[nH]c(C(F)(F)F)n1)c1ccccc1`: the Potency result is “inactive”.
In the case of `Cc1ccc(SCC(=O)Nc2ccc3oc(-c4ccccc4C)nc3c2)cc1`, the Potency entry was “inactive”.
Still for that read-out and setting: as for `COc1cccc2c1C(=O)c1c(O)c3c(c(O)c1C2=O)CC(O)(C(C)=NNC(=O)c1ccc(Cl)c(Cl)c1)CC3OC1CC(N)C(O)C(C)O1` (stereo not drawn), the figure is 0.164 µM (active).
For the compound `Cc1cc(OCC(=O)N2CCN(c3ncccn3)CC2)ccc1Cl`, the Potency entry was “inactive”.
Still for that read-out and setting: with `COc1ccc(CNC(=O)CN(Cc2ccccc2Cl)C(=O)c2csnn2)cc1` the entry was “inactive”.
For `Cc1cccc(-n2c(C)cc(/C=N/NC(N)=S)c2C)c1`, the Potency was 10.3 µM (active).
Turning to `Cc1ccc(C)c(N2CCN(C(=O)Cn3ncn4cccc4c3=O)CC2)c1`, the Potency entry is “inactive”.
Turning to `COc1ccccc1N(CC(=O)Nc1ccc(C(F)(F)F)cc1)S(C)(=O)=O`, the Potency result is “inactive”.
On to `CC(=O)c1ccc(N2CCN(C(=O)CCc3ccccc3)CC2)cc1`, for which the Potency result was “inactive”.
Same read-out and setting: as for `O=C(NCc1ccccc1)[C@@H]1CSC2c3ccccc3C(=O)N21` (stereo partly drawn), the entry is “inactive”.
On the same count and under the same terms, as for `CCc1nn(CCCC(=O)NCc2ccccc2OC)c(=O)c2cc3occc3n12`, the entry is “inactive”.
Turning to `C[C@@H]1CN([C@@H](C)CO)C(=O)c2cc(NC(=O)C3CC3)ccc2O[C@H]1CN(C)C`, the Potency result was “inactive”.
On the same count and under the same terms, as for `CCOC(=O)c1ccc(NC(=O)c2c(NCc3cccc(OC)c3)sc3c2CCC3)cc1`, the figure is 10.3 µM (active); as for `CC(=O)Nc1ccc(N2C(=O)C3C4C=CC(CC4)C3C2=O)cc1` (stereo not drawn), “inactive”.
Same read-out and setting: as for `COc1cccc(-c2cc3nc(NCc4ccccc4OC)n(C)c(=O)c3s2)c1`, the figure is 13 µM (active); as for `Cc1cc(N2CCN(c3cccc(C(F)(F)F)c3)CC2)n2nc(-c3ccccc3)nc2n1`, “inactive”.
With `COc1cc(OC)c(/C=C/c2ccnc3ccccc23)c(OC)c1`, the Potency is 10 µM (active).
In the case of `CCCCN(CC)C(=O)C1CCCN(S(=O)(=O)c2cccc3nsnc23)C1` (stereo not drawn), the Potency was 25.9 µM (active).
Turning to `Cc1cc(S(=O)(=O)N2CCOCC2)ccc1OCC(=O)N1CCOCC1`, the Potency entry is “inactive”.
The same measure, in the same setting: as for `O=C(O)/C=C/c1cn(-c2ccccc2)nc1-c1cccs1`, the entry is “inactive”; as for `COc1ccc(S(=O)(=O)N(CC(=O)NCc2ccco2)c2ccc(F)cc2)cc1`, “inactive”; as for `COc1ccc(CCNC(=O)CCc2c(C)nc3c(c(C)nn3-c3ccc(C)c(C)c3)c2C)c(OC)c1OC`, “inactive”.
As for `CC1(C(=O)NS(=O)(=O)c2cccc(F)c2)CCN1C(=O)Cc1ccc(Cl)cc1Cl` (stereo not drawn), the Potency result was “inactive”.
Turning to `CN(CCOc1ccccc1)C(=O)c1cc(-c2ccco2)nc2ccccc12`, the Potency is 18.4 µM (active).
For `Cc1cc(C(=O)N/N=C/c2ccccn2)c2ccccc2n1`, the Potency entry is “inactive”.
Take `C=C(Br)Cn1c(CCCC)nc2ccccc21`: the Potency is 18.4 µM (active).
Consider `CCOc1ccc(NC(=O)c2c(NC(=O)Cc3ccccc3)sc3c2CCC(C)C3)cc1` (stereo not drawn), for which the Potency is 16.4 µM (active).
As for `CC1(C(=O)NS(=O)(=O)c2cccc(OC(F)F)c2)CCN1C(=O)COc1ccc(Cl)cc1` (stereo not drawn), the Potency entry is “inactive”.
On the same count and under the same terms, with `C=CCn1nc(-c2ccccc2)c2c(C)onc2c1=O` the entry was “inactive”; with `Cc1ccc(-c2onc(C)c2C)cc1S(=O)(=O)Nc1ccccn1`, “inactive”.
Same read-out and setting: as for `CC(C)Oc1ccc(C(=O)NCC(=O)Nc2ccc3c(c2)CCC3)cc1`, the entry is “inactive”; as for `COC(=O)c1ccc(NC(=O)C23CC4CC(C2)CC(n2cnc(Cl)n2)(C4)C3)cc1`, 20.6 µM (active); as for `N#Cc1ccc(-c2nc3c(Cl)cc(C(F)(F)F)cn3c2Cc2ccccc2C(F)(F)F)cc1`, “inactive”.
On to `CCOc1ccc(N(CC(=O)NCCc2ccc(F)cc2)S(=O)(=O)c2ccccc2)cc1`, for which the Potency is 20.6 µM (active).
Take `CC(C)=C1SC(N2CCN(c3ccc(C)c(Cl)c3)CC2)=NC1=O`: the Potency result is “inactive”.
Regarding `Cc1cccc(C)c1-n1c(C)cc(/C=C2\C(=O)NN(c3ccccc3)C2=O)c1C`, the Potency result is “inactive”.
Turning to `CN1CC(=O)N=C1N`, the Potency entry was “inactive”.
On the same count and under the same terms, as for `Cc1ccc(-c2c[n+](CC(=O)Nc3ccccc3)c3n2CCC3)cc1`, the figure is 11.6 µM (active); as for `O=C(Nc1ccc2c(c1)OCO2)c1ccc(N2C(=O)c3ccccc3C2=O)cc1`, “inactive”; as for `O=S(=O)(NCC(c1ccco1)N1CCOCC1)c1cc(F)ccc1F` (stereo not drawn), “inactive”.
Still for that read-out and setting: with `O=C(CSc1nc2ccccc2c(=O)n1-c1ccc(F)cc1)NC1CC1` the entry was “inactive”.
For `O=C(CNC(=O)c1cccnc1)N/N=C/c1cccnc1`, the Potency result is “inactive”.
Turning to `Cc1ccc(S(=O)(=O)N2CC(C)N(S(C)(=O)=O)C2)cc1` (stereo not drawn), the Potency entry was “inactive”.
The same measure, in the same setting: as for `CCn1cc(CNC(=O)c2cc([N+](=O)[O-])c(C)c([N+](=O)[O-])c2)cn1`, the entry is “inactive”.
As for `CCc1ccc(Oc2coc3cc(OC(=O)c4cc5ccccc5oc4=O)ccc3c2=O)cc1`, the Potency result is “inactive”.
For the compound `CCCN(CCC)C(=O)C1CCCN(c2ncnc3c2nc2n3CCCCC2)C1` (stereo not drawn), the Potency is 14.6 µM (active).
The same measure, in the same setting: as for `CC(CCc1ccccc1)NC(=O)COC(=O)c1ccc(F)cc1` (stereo not drawn), the entry is “inactive”.
`C#CCOCCOCCOCCNc1nc(N2CCN(C(=O)Cn3cc(CCO)nn3)CC2)nc(N2CCN(C(=O)[C@H](CCCCN)n3cc(CCCC)nn3)CC2)n1`: the Potency entry is “inactive”.
Still for that read-out and setting: as for `Cc1cc(C(F)F)nn1CC(=O)NC1CCCCCC1`, the entry is “inactive”; as for `Cc1ccc(CN2CCN(/N=C/c3ccco3)CC2)c(C)c1`, “inactive”; as for `COc1ccc2ccn(C)c2c1`, “inactive”.
On the same count and under the same terms, with `CCOC(=O)C(C(=O)c1ccccc1)C(c1ccccc1)c1nccc2ccccc12` (stereo not drawn) the figure was 20.6 µM (active); with `O=C(Nn1cnc2ccccc2c1=O)c1ccccc1`, “inactive”.
For the compound `O=C1Oc2ccccc2C(=O)/C1=C/c1ccccc1O`, the Potency was 5.8 µM (active).
Consider `COc1ccc(C(=O)CN2C(=O)NC3(CCc4ccccc43)C2=O)c(OC)c1` (stereo not drawn), for which the Potency result is “inactive”.
On the same count and under the same terms, with `Cc1ccc(CNC(=O)Nc2nnc([C@H]3C[C@H](O)[C@@H](CO)O3)s2)cc1` the entry was “inactive”.
Consider `COC(=O)C(C)Sc1nc2c(c(=O)n(C)c(=O)n2C)n1Cc1cccc(C)c1` (stereo not drawn), for which the Potency entry is “inactive”.
